From PubChem BioAssay
CHX counter: Cycloheximide Counterscreen for Small Molecule Inhibitors of Shiga Toxin; cell reporter, cycloheximide protein synthesis inhibition counterscreen; max response, %; actives 12% (n = 300,000); in the data active means max response mostly above about 13%, no sharp cut-off; inactive means mostly below about 14%; further: read at 38.3 µM for the half of the compounds with a filed dose; 0% is about no effect
Shiga toxin inh: A qHTS for Small Molecule Inhibitors of Shiga Toxin | Vero cells, Shiga toxin protein synthesis inhibition reporter | inhibition, % at 38.7 µM | actives 9.2% (n = 290,000) | AID 2315, 2010; in the data active means inhibition mostly above about 28%, no sharp cut-off; inactive means mostly below about 43%; further: 0% is about no effect
FBPA Giardia inh: qHTS Assay for Inhibitors of Fructose-1,6-bisphosphate Aldolase from Giardia Lamblia; Potency, µM (doses to about 59.6 µM), inactives show top-dose activity, negative = inhibition, actives largely listed as inhibitors; AID 2451, 2010; actives 0.71% (n = 290,000); purified Giardia FBPA; further: potency means the concentration at half of the fitted maximal effect; on the % scale 0 is the no-effect control and ±100 the full control effect; nearly all actives have a fitted effect of over 55% in size
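40 nM FBPA preincubated 10 min at RT with compound (up to 57.5 uM final), then substrate plus GAPDH/TPI/NAD/arsenate coupling and diaphorase/resazurin added. Fluorescence read after 20 min at RT, 525/598 nm.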
LmPK inhibitor: qHTS Assay for Inhibitors of Leishmania Mexicana Pyruvate Kinase (LmPK) | purified LmPK, Kinase-Glo ATP luminescence, 1 h | Potency, µM (doses to about 57.5 µM), for the others: top-dose activity change, negative = inhibition, most hits filed as inhibitors | actives 0.37% (n = 290,000) | Q27686; further: potency means the concentration at half of the fitted maximal effect; on the % scale 0 is the no-effect control and ±100 the full control effect
Target sequence (Q27686 whole entry, looked up): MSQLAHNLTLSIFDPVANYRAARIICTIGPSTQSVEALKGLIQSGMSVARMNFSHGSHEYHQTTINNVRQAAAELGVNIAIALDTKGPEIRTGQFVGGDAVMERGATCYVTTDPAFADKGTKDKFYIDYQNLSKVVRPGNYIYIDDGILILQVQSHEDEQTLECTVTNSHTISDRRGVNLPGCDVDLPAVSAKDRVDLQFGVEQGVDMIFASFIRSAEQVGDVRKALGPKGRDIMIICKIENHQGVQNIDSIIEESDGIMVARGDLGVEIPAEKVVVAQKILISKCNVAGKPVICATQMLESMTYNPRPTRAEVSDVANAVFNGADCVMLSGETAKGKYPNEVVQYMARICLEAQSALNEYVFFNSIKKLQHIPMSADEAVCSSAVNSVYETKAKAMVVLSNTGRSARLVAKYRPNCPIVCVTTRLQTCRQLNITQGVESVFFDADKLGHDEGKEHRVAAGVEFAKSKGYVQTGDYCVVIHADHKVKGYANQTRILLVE
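Pyruvate kinase activity monitored as ATP production (luciferase luminescence). Conditions: 0.1 nM enzyme, 0.5 mM PEP, 0.1 mM ADP, 1 h, RT; normalized against uninhibited and no-enzyme wells.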
Sm TGR inh: qHTS Assay for the Inhibitors of Schistosoma Mansoni Peroxiredoxins; purified TGR, DTNB reduction, TNB absorbance 405 nm; Potency, µM (top dose mostly 114 µM), without a hit: top-dose activity change, negative = inhibition, actives largely listed as inhibitors; actives 3% (n = 360,000); AID 485364, 2010; further: potency means the concentration at half of the fitted maximal effect; on the % scale 0 is the no-effect control and ±100 the full control effect; nearly all actives have a fitted effect of over 60% in size
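First, TGR (20 nM dispensed) and NADPH were mixed with compound. Second, a 15 min room-temperature incubation followed. Third, further NADPH and then DTNB were added to start the reaction. Finally, TNB absorbance was monitored kinetically.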
TbPYK inhibitor: qHTS of Trypanosoma Brucei Inhibitors; pyruvate kinase (Trypanosoma brucei), Q57TT1; Potency, µM (top dose mostly 76.8 µM), inactives show at the highest dose activity, negative = inhibition, hits mostly inhibitors; AID 624173, 2012; actives 0.12% (n = 410,000); TbPYK enzyme, Kinase-Glo Plus ATP luminescence, 45 min; further: potency means the concentration at half of the fitted maximal effect; on the % scale 0 is the no-effect control and ±100 the full control effect; nearly all actives have a fitted effect of over 50% in size
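In this concentration-response screen, enzyme-free wells defined baseline while DMSO plates tracked drift. Each reaction combined TbPYK, substrate, compound and 130 uM ADP for 45 min at room temperature. Kinase-Glo Plus luminescence gave the signal.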
An asterisk follows results filed as active; ? = inconclusive; nt = no result shown; + = active, no number; [ ] = dose if it differs, or a comment. Many of the other results were omitted from the sample, so hits are more common in it than they were. Unless noted, the call rests on the fitted dose curve; in most records, active means well fitted curve in the direction sought with a large enough effect; inconclusive means small, poorly fitted or top-dose-only effect, or another doubt; inactive means no such curve, though single readings can be large; an effect the other way counts as inactive or inconclusive.

SMILES	CHX counter	Shiga toxin inh	FBPA Giardia inh	LmPK inhibitor	Sm TGR inh	TbPYK inhibitor
COCCn1c(=NC(=O)C(C)(C)C)sc2cc([N+](=O)[O-])ccc21	19*	9	0%	-1%	3%	1%
COc1cccc(Nc2ncc3nc(C)c(=O)n(CCc4ccccc4)c3n2)c1	nt	nt	6%	nt	nt	nt
O=C(Nc1nncs1)C1COc2ccccc2O1 (stereo not drawn)	14*	50*	-2%	-10%	-8%	-5%
CC[C@@H]1C(c2cccc(C)c2)=NN(c2ccc(Br)cc2)[C@H]1C(=O)N1CCOC1=O	2	13	-8%	nt	nt	nt
CC(/C=C/c1ccccc1)=N\Nc1nc(C)cc(C)n1	33*	44*	-22%	-2%	2%	-1%
COc1ccccc1NC(=O)C(=O)N1CCCC1	19*	60*	-1%	2%	-2%	3%
Cc1ccccc1-c1nc(Cc2ccccc2)no1	51*	69*	10%	-9%	5%	0%
CSc1nsc(/C=C/Nc2ccc(C)cc2)c1C#N	1	14	-22%	0%	-2%	-3%
Cc1nc2nc(-c3cccnc3)nn2c(C)c1Cl	7	17	3%	-22%	-4%	-15%
COC(=O)c1ccc(NC(=O)CCn2cnnn2)cc1	nt	nt	nt	nt	8%	1%
O=C(/C=C/c1ccccc1)Nc1ccc(CN2CCOCC2)cc1	47*	35*	5%	-2%	-1%	-8%
CCSC1=C(C#N)C(c2cccs2)C(C(=O)OC)=C(C)N1 (stereo not drawn)	-2	-13	0%	8%	-4%[11.4 µM]	-10%
Cc1ccc(/C=N\NC(=O)c2ccc(Cn3cc(Br)c([N+](=O)[O-])n3)o2)o1	-3	-9	0%	-1%	1%	7%
COc1ccc(C2N(c3ccccc3)CCN2c2ccccc2)cc1O	26*	59*	-15%	10%	-5%	-1%
C/C(N)=C(/C#N)C(=O)COC(=O)c1ccc(C)c(S(=O)(=O)N2CCCCC2)c1	10	8	11%	9%	6%	1%
CCOc1ccc(C(=O)/C=C/c2ccc(OC)c(OC)c2)cc1	1	26	-12%	-11%	nt	2%
CCCOc1cccc(C(=O)N(Cc2ccc(C)o2)C2CCS(=O)(=O)C2)c1 (stereo not drawn)	nt	nt	nt	nt	2%	-2%
Cc1sc2ncnc(SCC(=O)c3cccs3)c2c1C	35*	72*	3%	1%	-8%	-1%
COc1cc2ncc3c(-c4ccccc4)nn(CC(=O)NC4CCCCC4)c3c2cc1OC	nt	nt	nt	nt	-11%	1%
N#CCc1ccc(NC(=O)/C=C/c2ccc([N+](=O)[O-])o2)cc1	37*	56*	?	8%	4.5µM*	2%
CCOC(=O)c1cnc2cc3c(cn2c1=O)CCCC3	28*	55*	-4%	-5%	5%	-6%
COc1ccc(NC(=O)c2csc3c2CCCCC3)c(OC)c1	16*	44	-13%	-3%	5%	-8%
CC(=O)c1sc(NS(=O)(=O)c2ccc(C)cc2)nc1C	-2	23	27%	-6%	-1%	2%
Cc1cccc(N2CCN(C3(c4ccccc4)C(=O)c4ccccc4C3=O)CC2C)c1 (stereo not drawn)	nt	nt	nt	nt	0%	-2%
COc1ccc(C(=O)O/N=C(\N)c2ccccc2)c(OC)c1	32*	11	-6%	?	0%	-11%
SMILES	CHX counter	Shiga toxin inh	FBPA Giardia inh	LmPK inhibitor	Sm TGR inh	TbPYK inhibitor
CC1(OC(=O)CCc2ccccc2)C(=O)C=C2C=C3CCCN3C=C2C1=O (stereo not drawn)	-2	20	?	-3%[11.5 µM]	35µM*	-5%
CCCN1CCC(NC(=S)Nc2ccc([N+](=O)[O-])cc2)CC1	10*	26	-4%	1%	-29%	4%
C/C(=N\NC(=O)Cc1cccn1C)c1ccco1	14	33	-11%	9%	40µM*	1%
CCCC(=O)Nc1ccc(Br)cn1	5	20	0%	0%	3%	2%
CCCN(CCC)C(=O)c1c(C)[nH]c(C(=O)OCC)c1C	1	2	0%	-2%	-16%	nt
CCOc1ccc(C(=O)NCC(c2ccc3c(c2)OCO3)N2CCN(C)CC2)cc1 (stereo not drawn)	nt	nt	nt	nt	12%	-7%
CC(=O)c1cccc(N(CC(=O)NC2CCCCC2)C(=O)CCC(=O)Nc2nc(C)cs2)c1	-4	-8	nt	0%	-12%	-3%
O=C(c1cccn1-c1nnc(N2CCCCC2)s1)N1CCN(c2ccccc2)CC1	nt	nt	nt	nt	0%	7%[15.4 µM]
COc1ccc(C(=O)Nc2cccc(NC(=O)c3cccs3)c2)cc1OC	20*	23*	14%	-4%	14%	1%
O=C(/C=C/c1ccc([N+](=O)[O-])s1)N1CCN(c2ccccc2)CC1	-2	-9	3%	-3%	-15%	-5%
O=C(c1cc(COc2ccc(F)cc2Cl)on1)N1CCc2sccc2C1	26*	43*	nt	-3%	-8%	-4%
O=C(Nc1ccc(-c2nc3ccccc3s2)cc1)C1=COCCO1	40*	56*	6%	-12%	5%	-8%
Cc1cccc(NC(=S)NC(=O)/C=C/c2ccco2)c1	10	32	-15%	-1%	nt	-2%
COc1ccccc1N1C(=O)S/C(=C\c2ccc(C)s2)C1=O	22*	28*	?	1%	1%	-4%
CCN=C1NN=C(c2cc(C)n(CCc3ccccc3)c2C)CS1	32*	62*	-27%	4%	?	-17%
O=C(/C=C/c1ccco1)c1cccnc1	5	-4	2%	-2%	13µM*	-12%
CCOc1ccccc1C(=O)Nc1ccc(S(=O)(=O)Nc2onc(C)c2C)cc1	nt	nt	nt	nt	-1%	-1%
CCOc1ccc(C(=O)N/N=C/c2ccccc2[N+](=O)[O-])cc1	73*	102*	0%	-5%	-4%	-1%
Cc1c(CC(=O)N[C@@H](C)C(=O)O)c(=O)oc2cc3c(cc12)CCC(C)(C)O3	-1	-6	-3%	0%	0%	3%
Cc1ccc(CSc2ccc(-c3cccs3)nn2)cc1	46*	47*	1%	-4%	1%	-6%
CCOc1ccc(C2c3c(oc4ccc(C)cc4c3=O)C(=O)N2CCCN2CCOCC2)cc1 (stereo not drawn)	nt	nt	nt	nt	8%	-2%
CCCSc1nc2cc(C)c(C)cc2n1CC(C)O (stereo not drawn)	26*	72*	?	4%	1%	0%
Oc1ccccc1OCc1nc2ccccc2s1	35*	143*	-10%	-20%	9%	-25%
